The whole screen tested about 1,800 compounds, of which about 410 (23%) were called active. No rule for the calls is given here. These entries were drawn from the full list. Potency and affinity values are given separately.
Assay: Vero cell cytotoxicity, cytotoxicity control for flavivirus capping enzyme inhibitors (AID 588742)
Settings: Vero cells viability, cytotoxicity counter-screen; series mostly up to 40 µM; viability: at the top concentration

Compound | viability
CC1=NN(c2ccc(C)cc2C)C(=O)C1C(c1ccccc1)C1C(=O)N(c2ccc(C)cc2C)N=C1C (stereo unspecified) | 92.2% (inactive)
O=C(O)c1ccccc1-c1ccccc1C(=O)Nc1ccc2c(c1)oc(=O)c1ccccc12 | 108% (inactive)
Cc1cc(C)c(C(=O)COc2cccnc2[N+](=O)[O-])cc1C | 99% (inactive)
COc1ccc(/C=N/NC(=O)c2nn(-c3ccccc3)c(=O)c3c(N)scc23)cc1 | 94% (inactive)
Nc1scc2c(C(=O)N/N=C/c3ccc(Cl)cc3)nn(-c3ccccc3)c(=O)c12 | 94% (inactive)
Cc1[nH]c(=O)c(C#N)c(C)c1CCC(=O)Nc1cc(S(C)(=O)=O)ccc1Cl | 105% (inactive)
N#Cc1c([N+](=O)[O-])cc([N+](=O)[O-])cc1S(=O)(=O)Cc1ccccc1 | 96.8% (inactive)
CSc1nc(SCC(=O)O)c2sc3nc(-c4ccccc4)c4c(c3c2n1)CCC4 | 95.7% (inactive)
CCCS(=O)(=O)c1nc(S(=O)(=O)c2ccc(C)cc2)c(N2CCC(O)CC2)s1 | 103% (inactive)
O=C(O)c1cccc2c1C(=O)c1ccc(-c3ccc(F)cc3OCc3ccccc3)cc1S2(=O)=O | 109% (inactive)
Cc1nc(N2C(=O)C(=O)/C(=C(/O)c3ccccc3)C2c2ccco2)sc1C (stereo unspecified) | 85% (inactive)
CCCOc1ccc(/C=C2/C(=O)ON=C2C)cc1OCC | 105% (inactive)
C=CCOc1ccc(/C=C2/C(=O)ON=C2C)cc1OCC | 102% (inactive)
CCc1cc(=O)oc2cc(OCC(=O)NCCCn3ccnc3)c(Cl)cc12 | 98.5% (inactive)
CC1(C)CC(=O)C(=Cc2cn(CCC#N)nc2-c2ccc(F)cc2)C(=O)C1 | 105% (inactive)
CCOc1cc(/C=C2\NC(=O)NC2=O)cc([N+](=O)[O-])c1O | 112% (inactive)
COc1ccc(NC(=O)Nc2c(O)ccc3ccccc23)cc1 | 94.1% (inactive)
COc1ccc2c(c1)Cc1cc(NC(=O)c3ccccc3-c3ccccc3C(=O)O)ccc1-2 | 95.3% (inactive)
COc1ccccc1NC(=O)NNC(=O)c1cc2ccccc2cc1O | 84.9% (inactive)
O=C(NCCCl)NNC(=O)c1cc2ccccc2cc1O | 94.7% (inactive)
O=C1c2ccccc2C(O)(c2ccccc2)N1c1ccc([N+](=O)[O-])cc1Cl (stereo unspecified) | 90.8% (inactive)
CCC1(C)Cc2c(sc3[nH]c(=O)[nH]c(=O)c23)CS1 (stereo unspecified) | 104% (inactive)

Compound | viability
CC1(C)Cc2c(sc3nc4n(-c5ccccc5)c(=O)c(CCC(=O)O)nn4c(=O)c23)CO1 | 108% (inactive)
CCOc1cc(/C=N/N=C2/NC(=O)C(CC(=O)O)S2)ccc1OCc1ccccc1Cl (stereo unspecified) | 100% (inactive)
COc1ccccc1N1CCN(/N=C/c2cccc(OC)c2O)CC1 | 99.3% (inactive)
Oc1ccc(NCc2ccccc2OCc2ccccc2F)cc1 | 97.6% (inactive)
CCOc1ccccc1CNc1ccc(O)cc1 | 96.2% (inactive)
COC(=O)C1=CN(c2cccc(C)c2)C=C(C(=O)OC)C1c1cc(OC)c(O)c([N+](=O)[O-])c1 | 96.7% (inactive)
C=CCOC(=O)C1=C(C)N=c2s/c(=C3\C(=O)N(CC(=O)O)c4ccccc43)c(=O)n2C1c1ccc(OC)cc1 (stereo unspecified) | 105% (inactive)
COc1ccc(/C=c2\sc3nc(=O)c(C)nn3c2=O)c(OC)c1 | 100% (inactive)
CCOC(=O)c1c(/N=C/c2cccc([N+](=O)[O-])c2O)sc(C)c1C | 105% (inactive)
Cc1ccc(S(=O)(=O)Nn2c(C)ccc2C)cc1 | 97.7% (inactive)
Cc1ccc(C(c2c(O)nc3n(c2=O)CCS3)c2c(O)nc3n(c2=O)CCS3)cc1 | 97.4% (inactive)
NS(=O)(=O)c1ccc(N=Nc2c(O)c(C(=O)O)cc3ccccc23)cc1 | 117% (inactive)
CC(=O)N1c2ccc(S(=O)(=O)N(C)CC(=O)NCc3ccc(C)cc3)cc2CC1C (stereo unspecified) | 89.4% (inactive)
COc1cc(/C=C/c2[nH]c(=O)[nH]c(=O)c2[N+](=O)[O-])cc([N+](=O)[O-])c1O | 92.2% (inactive)
CCCOc1ccc(C(=O)N/N=C/c2ccc(-c3ccc(S(=O)(=O)Nc4ncccn4)cc3)o2)cc1 | 97.5% (inactive)
O=C(/C=C/Nc1ccc(S(=O)(=O)Nc2ncccn2)cc1)c1cccs1 | 106% (inactive)
O=C1NN(c2ccccc2)C(=O)/C1=C/c1ccc(-c2ccc(C(=O)O)cc2)o1 | 108% (inactive)
Nc1nc2ncc(C(=O)c3cc(Cl)cc(Cl)c3O)cc2s1 | 95.3% (inactive)
C=CCn1c(=O)c(CCC(=O)Nc2ccc(N3CCOCC3)cc2)nc2cc(C(F)(F)F)ccc21 | 90.6% (inactive)
CC1(OC(=O)c2ccco2)C(=O)C=C2C=C(C3CC3)OC=C2C1=O (stereo unspecified) | 96.2% (inactive)
O=C(CCC1CCCC1)NNC(=O)c1cc2ccccc2cc1O | 87.1% (inactive)
O=C(NC1CCCCC1)c1cc2ccccc2cc1O | 94.5% (inactive)

Compound | viability
C/C(=N/NC(=O)c1cc(O)c(O)c(O)c1)c1ccc([N+](=O)[O-])cc1 | 99.6% (inactive)
Cc1cc(C)c2nc(N3C(=O)C(O)=C(C(=O)c4ccco4)C3c3ccc(O)cc3)sc2c1 (stereo unspecified) | 96.7% (inactive)
O=C(CNS(=O)(=O)c1ccc2ccccc2c1)OCC(=O)c1ccc(Br)s1 | 93.8% (inactive)
O=C(c1ccccc1)c1ccc(OCC(O)CN2CCN(S(=O)(=O)N3CCCCC3)CC2)cc1 (stereo unspecified) | 87.1% (inactive)
CC(C)c1ccc(Nc2ccc(C(=O)O)cc2[N+](=O)[O-])cc1 | 101% (inactive)
CCc1nnc(N/N=C/c2ccc(N3CCC(C)CC3)c([N+](=O)[O-])c2)n1N | 89.8% (inactive)
COc1ccc(C2CC(c3ccccc3)=NN2c2ccc(Cl)c(C(=O)O)c2)cc1 (stereo unspecified) | 91.2% (inactive)
O=C(CCN1C(=O)/C(=C\C=C\c2ccccc2)SC1=S)Nc1ccccc1C(=O)O | 95.4% (inactive)
O=C1CCC/C(=N/Nc2ccc(Cl)cc2)C1 | 89.1% (inactive)
COc1cc(C2C(C#N)=C(N)OC3=C2C(=O)CC(C)(C)C3)c([N+](=O)[O-])cc1OC (stereo unspecified) | 108% (inactive)
COc1ccc2c([N+](=O)[O-])c(Cl)[nH]c2c1 | 104% (inactive)
Cc1[nH]c2ccccc2c1C1=CC(=O)C=CC1=O | 89.9% (inactive)
CC(=O)N1CCN(c2ccc(NCc3ccc(Br)o3)cc2)CC1 | 106% (inactive)
Cc1nc2nc(-c3cccs3)cn2nc1C | 95.6% (inactive)
CCCCCCCC1=NN(c2ccc(S(=O)(=O)O)cc2)C(=O)C1N=O (stereo unspecified) | 100% (inactive)
COC(=O)c1ccc(N2NC(=O)/C(=C/c3ccc(OC)c(OC)c3)C2=O)cc1 | 98.2% (inactive)
O=C1NN(c2ccccc2)C(=O)/C1=C\c1cccc(OC(=O)c2cccs2)c1 | 103% (inactive)
Cc1nc2ccccc2c(=O)n1/N=C/c1ccc(O)c(O)c1O | 99.3% (inactive)
COCCNC(=O)Nc1ccc2nc(-c3ccco3)c(-c3ccco3)nc2c1 | 102% (inactive)
Oc1ccc(/C=N/N2CCOCC2)c(O)c1O | 102% (inactive)
CN=c1scc(C)n1/N=C/c1ccc(O)c(O)c1O | 95.4% (inactive)
Cc1cccc(N/N=C/c2ccc(O)c(O)c2O)c1 | 103% (inactive)
